For part of these data: Entries with a potency or affinity are not part of this list.
Legend:
Staphylococcus aureus = test: Antibacterial activity against Staphylococcus aureus MRSA ATCC 43300 (CO-ADD:GP_020); MIC in CAMBH media using NBS plates, by Resazurin F(560/590); assay type: functional; settings: Concentration 20 uM, ASSAY_TEST Inhibition of Bacterial Growth, detection method Resazurin, Fluorescence (ex560/em590), MEDIA CAMHB, plate type 384well, CORNING #3640, time 18 hr
Acinetobacter baumannii = test: Antibacterial activity against Acinetobacter baumannii ATCC 19606 (CO-ADD:GN_034); MIC in CAMBH media using NBS plates, by Resazurin F(560/590); assay type: functional; settings: Concentration 20 uM, ASSAY_TEST Inhibition of Bacterial Growth, detection method Resazurin, Fluorescence (ex560/em590), MEDIA CAMHB, plate type 384well, CORNING #3640, time 18 hr
Escherichia coli = test: Antibacterial activity against Escherichia coli ATCC 25922 (CO-ADD:GN_001); MIC in CAMBH media using NBS plates, by Resazurin F(560/590); assay type: functional; settings: Concentration 20 uM, ASSAY_TEST Inhibition of Bacterial Growth, detection method Resazurin, Fluorescence (ex560/em590), MEDIA CAMHB, plate type 384well, CORNING #3640, time 18 hr
Klebsiella pneumoniae = settings: Concentration 20 uM; ASSAY_TEST Inhibition of Bacterial Growth; detection method Absorption (OD600); MEDIA CAMHB; plate type 384well; NBS; CORNING #3640; time 18 hr
Candida albicans = settings: 20 µM
Cryptococcus neoformans = settings: Concentration 20 uM; ASSAY_TEST Inhibition of Fungal Growth; detection method Resazurin; Absorption (OD600-OD570); plate type 384well; NBS; CORNING #3640

| SMILES | Inhibition (Staphylococcus aureus) | Inhibition (Acinetobacter baumannii) | Inhibition (Escherichia coli) | Inhibition (Klebsiella pneumoniae) | Inhibition (Candida albicans) | Inhibition (Cryptococcus neoformans) |
| --- | --- | --- | --- | --- | --- | --- |
| CN(CCC#N)c1ccc(/C=C(\C#N)c2cccc(C(F)(F)F)c2)cc1 | -1.81% | 5.38% | -0.01% | 0.85% | 3.04% | -3.8% |
| CCOC(=O)Cc1cc(O)c2cc(C)ccc2n1 | 11.68% | -4.86% | 11.33% | 2.93% | -1.04% | -11.29% |
| CS(=O)(=O)O.Cc1cc2c(cc1[N+](=O)[O-])NC(CNC(C)C)CC2 (centres undefined) | 12.97% | 12.49% | 3.18% | 6.82% | -0.29% | -5.85% |
| Cn1c2c(c(=O)n(C)c1=O)NC1(N2)C(=O)Nc2ccccc21 (centres undefined) | 7.94% | -15.14% | 2.31% | 1.11% | 4.78% | -2.52% |
| O=C(O)C1=NN(c2cc(Cl)c(S(=O)(=O)O)cc2Cl)C(=O)C1 | 10.8% | 12.97% | 19.15% | 14.41% | 2.3% | -14.45% |
| CCOC(=O)c1[nH]c(C(=O)O)c(OC(=O)CC)c1C | 3.4% | 12.19% | 5.33% | 12.1% | 11.4% | -14.68% |
| O=C(O)c1ccccc1C(=O)Nc1cccc([N+](=O)[O-])c1 | -4.11% | -9.98% | -2.38% | 3.82% | 3.86% | -3.03% |
| COc1ccc(C2C3=C(COC3=O)Oc3cc4c(cc32)OCO4)cc1OC (centres undefined) | 25.54% | -8.11% | 12.52% | 17.02% | 0.53% | -1.21% |
| C1CCCC(NC2=NCCO2)CCC1 | -8.35% | -11.54% | -9.72% | 4.38% | -2.21% | -3.14% |
| OCC1(CO)CC2(C1)CC(CO)(CO)C2 | 5.83% | -10.2% | 9.77% | 7.41% | -2% | 1.54% |
| CNC(=O)c1nn(C)c(=O)[nH]c1=O | 3.46% | -10.49% | 19.05% | 15.09% | 4.6% | -7.3% |
| CCCc1nc2c(=O)n(C)c(=O)n(C)c2[nH]1 | 14.39% | -13.67% | 8.23% | 14.55% | 2.02% | -4.69% |
| c1ccc(Sc2ncnc3ccccc23)cc1 | 3.09% | -14.3% | 12.91% | 8.16% | 2.99% | -14.16% |
| COc1ccccc1/C=C1\Cc2ccccc2C1=O | -0.35% | 7.42% | -7.65% | 12% | 10.8% | -2% |
| CN(C)c1ccc2c(c1)Sc1cc(N(C)C)ccc1N2C(=O)c1ccccc1 | -9.71% | 0.08% | 1.67% | 25.07% | 11% | -3.81% |
| CN(C)c1ccc(/C=N/NC(=O)c2cnc3ccccc3c2)cc1 | 17.84% | 9.63% | 3.71% | 14.91% | 2.44% | 3.68% |
| O=C(Cn1ccc(=O)[nH]c1=O)Nc1ccc(C(=O)O)c(O)c1 | 10.2% | -9.39% | 10.79% | 11.75% | -1.14% | -6.61% |
| O=C(Nc1ccccc1)Nc1ccccn1 | 15.92% | -11.25% | 6.37% | 12.38% | 3.3% | -4.64% |
| Br.CN(C)c1n/c(=N/Cc2ccco2)ss1 | 15.96% | 6% | 7.56% | 27.1% | 6.89% | -13.39% |
| CC(O)c1nc2c(c(=O)n(C)c(=O)n2C)n1C (centres undefined) | -5.57% | -6.98% | 6.75% | 7.56% | -1.01% | -6.24% |
| C=CCNc1ncnc2sc(SC)nc12 | -6.85% | 14.45% | 5.94% | 7.44% | 10.1% | -10.12% |
| O=C(CN1CCCC1)Nc1nc(-c2ccc(Cl)cc2)cs1 | -2.74% | 10.5% | -10.54% | 13.35% | 4.21% | -1.35% |
| Cc1ccc(NC(=O)N2CCCCC2)cc1[N+](=O)[O-] | 0.24% | -10.39% | 3.85% | 3.41% | 6.56% | -11.71% |
| c1ccc(-c2nnc(-c3ccccc3)nn2)cc1 | 8.93% | 4.53% | 11.38% | -4.08% | -1.88% | -7.33% |

Reference: ChEMBL document CHEMBL4296182, “CO-ADD screening of NIH NCI Diversity Set V”
